Results taken from PubChem BioAssay AID619 (University of Pittsburgh Molecular Library Screening Center, 2007).
Out of some 97,000 compounds screened, about 520 (0.54%) were called active.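 The calls were made as follows: active = inhibition of 50% or more in the single-concentration screen; inactive = inhibition below 50%.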 The sample as a whole holds a higher share of actives than the screen did.

What follows are compounds tested against Serine/threonine-protein kinase PLK1 (Homo sapiens) (UniProt P53350) (assay: Plk1 peptide phosphorylation blockers – biochemical, TR-FRET, primary screen (AID 619;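 also: 0% = DMSO max control and 100% = H-89 dihydrochloride min control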)). Settings: recombinant PLK1 kinase, at 10 µM, active compounds read high.
Chain of Serine/threonine-protein kinase PLK1 (Homo sapiens) (P53350 whole entry, looked up): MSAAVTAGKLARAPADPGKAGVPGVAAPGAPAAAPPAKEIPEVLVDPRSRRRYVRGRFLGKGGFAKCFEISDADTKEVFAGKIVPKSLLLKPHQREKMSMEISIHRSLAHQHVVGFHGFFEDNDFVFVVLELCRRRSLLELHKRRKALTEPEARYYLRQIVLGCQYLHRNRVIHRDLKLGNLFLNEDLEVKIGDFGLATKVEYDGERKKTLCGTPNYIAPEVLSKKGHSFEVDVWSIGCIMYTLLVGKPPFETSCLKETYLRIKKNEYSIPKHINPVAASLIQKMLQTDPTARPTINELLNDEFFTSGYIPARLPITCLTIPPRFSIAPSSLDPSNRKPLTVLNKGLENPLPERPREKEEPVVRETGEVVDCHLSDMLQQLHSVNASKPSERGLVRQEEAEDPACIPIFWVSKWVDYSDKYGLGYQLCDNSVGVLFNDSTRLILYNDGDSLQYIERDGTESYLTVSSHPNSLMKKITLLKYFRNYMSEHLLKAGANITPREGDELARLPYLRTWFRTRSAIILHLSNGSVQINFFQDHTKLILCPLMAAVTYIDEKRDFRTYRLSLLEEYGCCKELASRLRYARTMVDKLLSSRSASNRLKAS

SMILES	inhibition
Cc1ccc(S(=O)(=O)c2c(COC(=O)c3cccc(Cl)c3)c(-c3ccccc3)nn2C)cc1	3.59% (inactive)
CCNC(=S)N1CCN(C(=O)c2ccco2)CC1	-10.9% (inactive)
COCCCNC(=O)CN1CCN(Cc2ccccc2Cl)C1=O	-2.49% (inactive)
O=C(/C=C/Nc1ccccc1OC(F)(F)F)C(F)(F)F	-3.23% (inactive)
Cc1ccc(-c2nc(CS(=O)CC(=O)NC3CCCC3)c(C)o2)cc1 (configuration not stated)	62.6% (active)
Cc1ccc(-n2c(CNc3ccc(F)cc3)nnc2SCC(=O)N2CCOCC2)cc1	-8.34% (inactive)
Cc1cccc(N2C(=O)SC(N(CC(=O)O)c3cccc(C)c3)C2=O)c1 (configuration not stated)	68.7% (active)
COc1ccc(/C=C/C(=O)Nc2c(C)nn(C)c2C)cc1COc1ccc(Br)cc1	-7.02% (inactive)
Cc1ccc(NC(=O)c2ccc(CSc3ncnc4nc[nH]c34)cc2)c(C)c1	27.2% (inactive)
CC(C)C[C@@H](N)c1nnc(SCC(=O)c2ccc(Cl)cc2)o1	-3.08% (inactive)
CCSc1nnc(NC(=O)Cc2ccccc2OC)s1	-15.2% (inactive)
CCOc1ccc(CN(Cc2ccco2)S(=O)(=O)c2ccc(-n3cnnn3)c(OC)c2)cc1	-4.62% (inactive)
CC(=O)N/C(=C/c1ccc(Cl)cc1)C(=O)NCCc1c[nH]c2ccccc12	-8.99% (inactive)
CCCSc1nc2c(c(=O)n(C)c(=O)n2C)n1Cc1ccc(C)cc1	6.87% (inactive)
CCCC(=O)C1CCN(Cc2ccccc2)CC1	-5.07% (inactive)
Cc1ccc(NC(=S)Nc2ncccc2C)c(C)c1	-6.19% (inactive)
COc1ccc(Nc2nc(Cl)nc(NCc3ccco3)n2)cc1	-10.4% (inactive)
CCCC(C(=O)n1nc(C)cc1C)C(NS(=O)(=O)c1ccc(C)cc1)c1ccccc1 (configuration not stated)	-12% (inactive)
CN1CCN(c2ccc([N+](=O)[O-])c(Sc3nc4ccccc4[nH]3)c2)CC1	-5.67% (inactive)
COC(=O)C1=C(C)N=C2SC(C)C(=O)N2C1/C=C/c1ccccc1 (configuration not stated)	-12.6% (inactive)
Cc1ccccc1CSCCNC(=O)c1ccc(N(C)S(=O)(=O)c2ccccc2)cc1	57.1% (active)
Cc1ccc(S(=O)(=O)NCC(C)NS(C)(=O)=O)cc1 (configuration not stated)	-7.03% (inactive)
CCOC(=O)N1CCN(Cc2nc(N)nc(Nc3ccc(C)cc3)n2)CC1	-13.1% (inactive)

SMILES	inhibition
CCCCNc1nc2c(c(=O)[nH]c(=O)n2C)n1CCOc1ccccc1	-13.6% (inactive)
CCOc1[nH]n(-c2ccc(Cl)cc2)c(=O)c1C=Nc1ccc(O)cc1	-12.9% (inactive)
COc1ccc(C2=Nc3cc(C)ccc3OC2)cc1	-6.91% (inactive)
CCC(=O)NCCc1nc2ccccc2n1CC	-12.5% (inactive)
Cc1cccc(N(CC(=O)N2CCOCC2)S(C)(=O)=O)c1	-16.7% (inactive)
Cc1ccc(CS(=O)(=O)CCC(=O)NC2CC2)cc1	-7.25% (inactive)
Cc1cc(C)c2c3c(sc2n1)C(c1ccccc1)C(C#N)=C(N)O3 (configuration not stated)	-9.36% (inactive)
O=C(Nc1ccc2c(c1)CCC2)c1cccc(S(=O)(=O)N2CCN(c3ccc(F)cc3)CC2)c1	-5.86% (inactive)
Cc1c(Nc2nc3ccccc3nc2NS(=O)(=O)c2cccs2)c(=O)n(-c2ccccc2)n1C	-2.91% (inactive)
CN(CCC#N)c1ncnc2scc(-c3ccccc3)c12	54.3% (active)
Cc1ccc(N2C(=O)S/C(=C/c3cn(C)c4ccccc34)C2=O)cc1	-7.68% (inactive)
COc1ccc2ccccc2c1CNCc1ccccn1	-6.16% (inactive)
COc1ccc(Oc2coc3cc(OC(=O)c4cncc(Br)c4)ccc3c2=O)cc1	-8.95% (inactive)
Fc1ccc(N2N=C(c3cccs3)CC2c2ccco2)c(F)c1 (configuration not stated)	-0.33% (inactive)
CCOC(=O)Cc1csc(NC(NC(=O)OCC)(C(F)(F)F)C(F)(F)F)n1	-10.9% (inactive)
C=CCn1c(SCC(=O)c2c(N)n(C)c(=O)n(C)c2=O)nc2sc(CC)cc2c1=O	-9.06% (inactive)
C=CCn1c(Cn2nnc3ccccc32)nnc1SCC(=O)N/N=C/c1cc(Br)cc(OC)c1O	-6.54% (inactive)
COCc1nnc(NC(=O)CS(=O)(=O)Cc2ccccc2)s1	-4.96% (inactive)
Cc1ccc(C(=O)NCCNS(=O)(=O)c2ccccc2)cc1	-5.51% (inactive)
O=C(Nc1ccc(F)c(Cl)c1)C1CCN(S(=O)(=O)c2cccnc2)CC1	-7.65% (inactive)
CC(C)=CC(=O)Nc1nnc(-c2ccc(F)cc2)s1	-17.5% (inactive)
Cc1ccc(C2=CSC3=NS(=O)(=O)CCN23)cc1C	-12.2% (inactive)
C/C(=N/NC(=O)c1ccc(NC(=O)c2ccc(F)cc2)cc1)c1ccccc1	-9.91% (inactive)

SMILES	inhibition
CC(c1ccccc1)n1c(NCCCn2ccnc2)nc2c1c(=O)[nH]c(=O)n2C (configuration not stated)	-13.2% (inactive)
CC(C)(C)N1CC(c2nc3ccccc3n2Cc2ccc(F)cc2)CC1=O (configuration not stated)	-8.27% (inactive)
CCc1ccccc1NC(=O)c1cccs1	-6.58% (inactive)
Cc1ccc(-c2nc(CS(=O)CC(=O)N3CCN(c4ncccn4)CC3)c(C)o2)cc1 (configuration not stated)	68.5% (active)
Cc1ccc(S(=O)(=O)NCC(=O)N2CCN(c3ccccn3)CC2)cc1	-12% (inactive)
CC(=O)Nc1cccc(NC(=O)c2c(-c3ccccc3)noc2C)c1	-5.51% (inactive)
CC(Oc1ccc(F)cc1F)C(=O)/C=C/N(C)C (configuration not stated)	0.09% (inactive)
CCn1c(SCCC(C)C)nnc1-c1c[nH]c2ccccc12	57.8% (active)
CN1CCN(c2ccc(NC(=O)COc3ccc(Cl)cc3Cl)cc2)CC1	3% (inactive)
Cc1ccc(N2C(=O)C(Cc3ccccc3)NC2=S)cc1 (configuration not stated)	-4.76% (inactive)
O=c1[nH]c(CCl)nc2cc(-c3ccc(Cl)cc3)sc12	-15.1% (inactive)
Cc1ccc(S(=O)(=O)N(C)CC(=O)NC2CCCC2)cc1	-5.15% (inactive)
C[N+]1(CCNC(=O)/C=N/O)CCCCC1	95.9% (active)
COc1ccc(-c2nc(CS(=O)CC(=O)NCc3ccccn3)c(C)o2)cc1 (configuration not stated)	-9.42% (inactive)
COc1ccc(-n2c(SCC(=O)NCc3ccco3)nnc2-c2c[nH]c3ccccc23)cc1	-3.5% (inactive)
Cc1ccc(-n2c(=O)cc(N3CCN(Cc4ccccc4)CC3)[nH]c2=O)cc1	-1.26% (inactive)
O=C(CO/N=C/c1ccccc1O)NNC(=O)c1ccccc1Cl	-11.5% (inactive)
c1ccc(CCC2=NCCn3cccc32)cc1	-1.03% (inactive)
CCOC(=O)N1CCN(S(=O)(=O)c2ccc(C(=O)Nc3ccc(F)cc3F)cc2)CC1	-7.78% (inactive)
COc1ccc(NC(=O)Cn2nnc(C(=O)NCCc3ccc(OC)c(OC)c3)c2N)cc1	-3.12% (inactive)
Cc1cc(C)c(OCC(=O)N/N=C/c2ccco2)c(C)c1	6.14% (inactive)
